Drawing on PubChem BioAssay (NCI), this text covers growth for 13 compounds.

SMILES strings stand for the structures. The panel holds about 83,000 compounds, 20% with a hit somewhere; the sample as a whole holds those more often.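 Each cell line was grown in a 96-well plate and treated with one concentration of compound for 48 hours. Values below 10 were considered active.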 Values without a mark were called inactive. The source made the active and inactive calls.

The first assay has as its system NCI/ADR-RES ovarian. The assay can be described thus: NCI-60 one-dose screen, 48 h (100 = growth as untreated, 0 = no growth, -100 = all killed). Conditions: 10 µM unless noted.
Turning to `CN1CCN(/C(=N\c2sc(-c3ccccc3)nc2-c2ccccc2)c2ccccc2)CC1`, the growth was 90.4%.
On the same count and under the same terms, the figure for `N=C1N=C(SCc2nc3ccccc3[nH]2)NC(=O)/C1=C/c1ccc(Cl)cc1` is 100%.
As to `C/C(=N\N=C1/C(=O)Nc2ccc(Cl)cc21)c1ccc2c(c1)Nc1ccccc1S2`, the growth was -28.3% (active).
Still for that read-out and setting: under `Cc1cccc(NC(=O)CN2CCN(c3ncnc4c3cnn4-c3ccccc3)CC2)c1` stands 89.4%; under `CN(C)CCOc1ccc(C(=O)C2[C@H](c3ccc(Cl)cc3)[C@@H](c3ccccc3)NC23C(=O)Nc2ccccc23)cc1` (stereo partly drawn), 86.4%.
Turning to `COc1ccc2[nH]cc(-c3nnc(N)nc3-c3cn(C)c4ncc(Br)cc34)c2c1`, the growth is 83.5%.

In the next assay the test system is T-47D breast. The assay is described as above. As to conditions: 10 µM unless noted.
As to `COc1c(F)ccc(C(=O)Nc2ccc3nc(NC(=O)C4CCCN(S(=O)(=O)C5CC5)C4)sc3c2)c1F` (stereo not drawn), the growth is -5.4% (active).
Still for that read-out and setting: the figure for `CCOC(=O)C1=C(N)N(c2ccccc2)C2=C(C(=O)CC(C)(C)C2)C1c1ccc(N2CCOCC2)cc1` (stereo not drawn) is 93.7%; for `OCC1(CCCc2ccccc2)CCCN(c2nccc3ccccc23)C1` (stereo not drawn) it is 28.3%.
The same measure, in the same setting: the figure for `COc1ccc(/C=N/NC(=O)Cn2nc(Cc3ccc(OC)cc3)c3onc(C)c3c2=O)cc1` is 40.7%; for `O=[N+]([O-])c1ccc(/C=C/c2nc3ccccc3n3c(=S)[nH]nc23)cc1` it is 67.5%; for `COC(=O)/C=C/c1cccc2c1C(=O)NC(C)(c1cc3ccccc3oc1=O)N2` (stereo not drawn) it is 51.4%.
Still for that read-out and setting: under `CCN(CC)c1ccc(/C=N/Nc2nc(-c3ccc(Br)cc3)cs2)c(O)c1` stands 80.9%.
